The values below come from PubChem BioAssay (NCI).

Compounds without any hit were thinned out: in the full panel of roughly 83,000, 20% have a hit.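 Single-dose data. Exposure time 48 hours. Values below 10 considered active.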 Activity calls are given as the source filed them.

The test has as its system SF-295 CNS. In words: NCI-60 one-dose screen, 48 h (100 = growth as untreated, 0 = no growth, -100 = all killed). To be noted: 10 µM.
As to `CCNc1nc2c(cnn2C)c(=O)[nH]1`, the growth was 103% (inactive).

Take `O=[N+]([O-])c1cccc(N=Nc2ccc(O)cc2O)c1`: the growth is 95.7% (inactive).

`CC(=O)/C(Cc1ccccc1)=N/O`: the growth is 105% (inactive).

Take `O=[N+]([O-])c1ccccc1N=Nc1ccc(O)cc1O`: the growth was 107% (inactive).

In the case of `CC(=O)OCC(=O)[C@@]1(O)CC[C@H]2[C@@H]3CC[C@@H]4C[C@H](O)CC[C@]4(C)[C@H]3C(=O)C[C@@]21C`, the growth is 104% (inactive).

As to `COc1cccc(/C=N/NC(=S)NC2CC3CCC2C3)c1O` (centres undefined), the growth was 15.9% (inactive).

On to `COc1cc2nn(-c3ccccc3N)nc2cc1OC`, for which the growth was 105% (inactive).

On to `O=[N+]([O-])c1ccc(S(=O)(=O)NN=C2CCCCC2)cc1`, for which the growth is 97.8% (inactive).

As for `CC(=O)c1ccc(N=C(C#N)C2=C(O)c3ccccc3C2=O)cc1`, the growth was 102% (inactive).

For `CNc1nc(NC)c2cn[nH]c2n1`, the growth is 98.4% (inactive).

Consider `CC(=Nc1ccccc1)C1=C(O)C(Cc2cccc(F)c2)NC1=O` (centres undefined), for which the growth is -5.61% (active).

For the compound `CCOC(=O)c1ccc(NC(=S)P(=O)(c2ccccc2)c2ccccc2)cc1`, the growth was 104% (inactive).

For `COCCOC(=O)c1ccc(C(C)C)cc1`, the growth was 104% (inactive).

On to `CCCC(C)OCC(=O)O` (centres undefined), for which the growth was 98.5% (inactive).

As for `O=c1[nH][nH]c(=O)c2cc([N+](=O)[O-])ccc12`, the growth is 117% (inactive).

As to `CCCCCCCCO`, the growth was 108% (inactive).

`Cn1cnc2nc(Cl)nc(Cl)c21`: the growth is 16.3% (inactive).

Consider `OCC(O)C(O)C(O)C(O)/C=N/O` (centres undefined), for which the growth was 105% (inactive).

As for `O=C(O)COCC(=O)O`, the growth is 89.7% (inactive).

As to `NC(=S)N/N=C/c1ccc(N)cc1`, the growth is 102% (inactive).

As to `O=c1[nH]nc(SC2CCCCC2)c(=O)[nH]1`, the growth is 118% (inactive).

For `CC1CC(O)C2C3(C)CCCC2(COC3=O)C12CCC1(CCOC1=O)O2` (centres undefined), the growth is 131% (inactive).

Regarding `CCOc1ccc(Br)cc1/C=N\N=C\c1cc(Br)ccc1OCC`, the growth was 100% (inactive).

With `S=C1CCCCCN1`, the growth was 102% (inactive).

As to `CC1CCCCN1C(=S)Nc1ccc(S(=O)(=O)N2CCCCC2)cc1` (centres undefined), the growth was 79.2% (inactive).

Regarding `COc1cc(C2c3cc4c(cc3C3OC(=O)C2C3CO)OCO4)cc(OC)c1OC` (centres undefined), the growth is 3.2% (active).

For `CCCCOC(=O)c1ccc(C(C)C)cc1`, the growth was 101% (inactive).

Regarding `O=C(O)CCCC(=O)O`, the growth is 110% (inactive).

As for `COc1ccc(-c2cc3c(nn2)-c2ccccc2C3=O)cc1`, the growth was -40.7% (active).
